Results on 14 compounds are retold here after PubChem BioAssay.

The subject of experiment [1] is Wnt5a (protein binding on small-molecule microarray). The experiment can be described thus: small molecules binding Wnt5a protein – biophysical, small-molecule microarray, 635/667 nm fluorescence, primary screen (AID 1142).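 Also: fluorescence read at 667 nm with signal to noise per printed feature.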 The conditions noted are these: 635 nm fluorescence, higher = more signal.
Experiment [2] is described as follows: ATP-based viability of Huh7 replicon cells – cell-based, CellTiter-Glo luminescence, basal, 48 h, cytotoxicity control for HCV replication inhibitor project, primary screen (AID 1143).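 Also: Huh7 hepatoma cells carrying a hepatitis C replication reporter with no stimulus; test concentration not given here.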 The conditions noted are these: higher = more signal, called active from +8 up or from −8 down. For orientation: A replicon is a self-replicating genome or part of one, used to study replication in cells.

A short description of experiment [3]: Pseudomonas biofilm growth suppression – PAO1 strain, BacTiter-Glo luminescence, LB-PBS, primary screen (AID 1144). The conditions noted are these: P. aeruginosa PAO1 biofilm, 12 h, higher = more signal.
Experiment [4] can be described thus: basal CRE-LacZ reporter activity in PC12 – cell-based, unstimulated, primary screen (AID 1145). The conditions noted are these: no forskolin, luminescence, 4.5 h, higher = more signal, called active from +8 up or from −8 down.
Experiment [5] is described as follows: forskolin-driven CRE-LacZ activity in PC12 – cell-based, CRE-LacZ reporter, forskolin-stimulated, primary screen (AID 1146).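 Also: PC12 cells with 6xCRE LacZ reporter stimulated by forskolin 10 µM; beta-galactosidase reporter signal reflecting CREB driven transcription.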 The conditions noted are these: luminescence, 4.5 h, higher = more signal, called active from +8 up or from −8 down.
In experiment [6] the target is Streptavidin (Streptomyces avidinii) (UniProt P22629). The experiment can be described thus: compounds binding control protein streptavidin – biophysical, small-molecule microarray, 635/667 nm fluorescence, artefact control for SMM compound annotation, primary screen (AID 1147).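 Also: signal reflects streptavidin binding to arrayed compounds as a control protein.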 The conditions noted are these: higher = more signal.
Experiment [7] can be described thus: probe aInhba binding on compound microarray – biochemical, small-molecule microarray, 635/667 nm fluorescence, primary screen (AID 1148).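 Also: score merges 667nm spot fluorescence with signal-to-noise for antibody binding to printed compounds.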 The conditions noted are these: higher = more signal.
Experiment [8] concerns the target Torsin-1A (Homo sapiens) (UniProt O14656). The experiment can be described thus: TOR1A wild-type binding on microarray – cell lysate, small-molecule microarray, lysate, 635/667 nm, primary screen (AID 1149). The conditions noted are these: COS7 hTOR1A-WT lysate, 635 nm fluorescence, higher = more signal.
Experiment [9] shares this target. The experiment can be described thus: torsin A mutant lysate binding on microarrays – cell lysate, small-molecule microarray, COS7 lysate, 635/667 nm fluorescence, primary screen (AID 1150).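 Also: score pools 667 nm emission and signal to noise measuring lysate protein binding.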 The conditions noted are these: COS7 hTOR1A mutant lysate, 635 nm fluorescence, higher = more signal.
Experiment [10] deals with Sonic hedgehog protein (Shh). The experiment can be described thus: Sonic hedgehog microarray binding compounds – biochemical, small-molecule microarray, 635/667 nm fluorescence, primary screen (AID 1151).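 Also: Shh protein binding to compounds spotted on small-molecule microarray slides; score combines spot fluorescence intensity with signal-to-noise across triplicate slides.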 The conditions noted are these: 635 nm fluorescence, higher = more signal.

Activity calls are given as the source filed them. Unless noted, no rule for the calls is given here.

Chain of Torsin-1A (Homo sapiens) (O14656 whole entry, looked up): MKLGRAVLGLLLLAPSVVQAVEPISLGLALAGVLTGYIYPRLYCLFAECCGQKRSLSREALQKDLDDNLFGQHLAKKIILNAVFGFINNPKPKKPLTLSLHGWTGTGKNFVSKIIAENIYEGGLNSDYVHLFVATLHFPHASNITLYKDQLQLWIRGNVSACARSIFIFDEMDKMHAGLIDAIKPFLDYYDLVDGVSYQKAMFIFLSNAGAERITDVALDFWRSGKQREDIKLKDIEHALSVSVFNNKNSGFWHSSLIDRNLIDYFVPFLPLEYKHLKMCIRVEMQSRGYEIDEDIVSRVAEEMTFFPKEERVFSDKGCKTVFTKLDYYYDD
Chain of Streptavidin (Streptomyces avidinii) (P22629 whole entry, looked up): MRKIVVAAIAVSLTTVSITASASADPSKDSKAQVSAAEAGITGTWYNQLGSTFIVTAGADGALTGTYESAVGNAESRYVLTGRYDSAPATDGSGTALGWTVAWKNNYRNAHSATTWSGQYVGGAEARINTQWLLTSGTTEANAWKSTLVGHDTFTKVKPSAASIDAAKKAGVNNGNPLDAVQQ

For `COc1ccc(C(=O)Nc2cccc(CN3C(=O)[C@@]4(O[C@@H](CC(=O)N5CCC[C@H]5CO)[C@H]([Si](C)(C)c5ccc(OC)cc5)[C@H]4C)c4ccccc43)c2)cc1`, the composite z-score is 0.107 in [1]; 0.621 in [6]; -0.0454 in experiment [7]; 0.313 with Torsin-1A (Homo sapiens) [8]; 1.15 with Torsin-1A (Homo sapiens) [9]; 1.26 in experiment [10]. The z-score is -4.18 (inactive) in experiment [2], -0.601 (inactive) in experiment [3], 1.69 (inactive) in experiment [4] and -1.55 (inactive) in experiment [5].

Turning to `COCCOC(=O)N1C(=O)[C@@]2(c3cc(C#CCC(C(=O)OC)C(=O)OC)ccc31)[C@H](c1ccc(O)cc1)N1[C@H](c3ccccc3)[C@H](c3ccccc3)OC(=O)[C@H]1[C@@H]2C(=O)Nc1nc2ccccc2s1`, the composite z-score in experiment [1] worked out at 0.553; in experiment [6], 0.633; in experiment [7] it was 0.221; in the experiment with Torsin-1A (Homo sapiens) [8], 0.533; with Torsin-1A (Homo sapiens) [9], 0.479; in [10] it was 1.77. Also, the z-score in experiment [2] was -1.48 (inactive); in [3], 0.164 (inactive); in [4], -0.195 (inactive); in [5], -0.521 (inactive).

As for `CCCCN1CC=CC23O[C@@H]4/C=C\CCCOC(=O)C4[C@H]2C(=O)N(C(CO)C(C)C)[C@@H]3C1=O` (stereo not given in full), the composite z-score in [1] is -0.256; in [6], -0.275; in [7], 0.419; with Torsin-1A (Homo sapiens) [8], -0.277; with Torsin-1A (Homo sapiens) [9], -0.455; in experiment [10], 1.14. Also, the z-score in experiment [2] was -0.352 (inactive); in experiment [3] it was 1.3 (inactive); in [4], -0.22 (inactive); in experiment [5], -0.182 (inactive).

Consider `CC(C)C(CO)N1C(=O)[C@@H]2C3C(=O)OCCC/C=C\[C@H]3OC23C=CCN(Cc2ccccc2)C(=O)[C@@H]13` (stereo not given in full), for which the composite z-score is 0.0204 in [1]; -1.14 in [6]; 0.0212 in [7]; 0.662 in the experiment with Torsin-1A (Homo sapiens) [8]; 0.825 with Torsin-1A (Homo sapiens) [9]; 0.855 in experiment [10]. Further, the z-score in [2] was -0.294 (inactive); in experiment [3], 2.31 (inactive); in experiment [4], 0.601 (inactive); in experiment [5] it was 0.312 (inactive).

Consider `C=C(CCCC)/C(=C/C[C@H](OC(=O)c1ccncc1)c1ccc(OCCO)cc1)c1cnc2ccccc2c1`, for which the composite z-score in experiment [1] was 0.766; in [6], 1.83; in experiment [7], -0.0221; with Torsin-1A (Homo sapiens) [8] it was 1.03; with Torsin-1A (Homo sapiens) [9], 0.667; in experiment [10], 1.4. Moreover, the z-score is -1.17 (inactive) in experiment [2], 0.15 (inactive) in [3], 10.9 (active) in [4] and -0.574 (inactive) in experiment [5].

For `COCCCN1C(=O)[C@@]2(c3ccc([N+](=O)[O-])cc3)CC(=O)N(CC34CC5CC(CC(C5)C3)C4)[C@@H]2c2ccc(CO)cc21`, the composite z-score in [1] is -0.15; in experiment [6], 0.135; in experiment [7], -0.138; in the experiment with Torsin-1A (Homo sapiens) [8] it was -0.323; in the experiment with Torsin-1A (Homo sapiens) [9], -0.0458; in experiment [10] it was 0.791. In addition, the z-score was -0.636 (inactive) in experiment [2], -0.453 (inactive) in [3], -1.32 (inactive) in [4] and -0.556 (inactive) in experiment [5].

As for `COc1ccc([Si](C)(C)[C@@H]2[C@@H](CC(=O)N3CCC[C@H]3CO)O[C@]3(C(=O)N(Cc4cccc(N5CCCCC5=O)c4)c4ccccc43)[C@H]2C)cc1`, the composite z-score in [1] is -0.104; in experiment [6], -0.164; in experiment [7], -0.176; with Torsin-1A (Homo sapiens) [8], 0.594; in the experiment with Torsin-1A (Homo sapiens) [9], 0.81; in experiment [10], 1.68. The z-score in experiment [2] was -2.77 (inactive); in [3], -0.331 (inactive); in [4] it was 0.105 (inactive); in experiment [5] it was -0.95 (inactive).

In the case of `[N-]=[N+]=NCc1ccccc1[C@@H]1OC(c2ccc(OCCCO)cc2)=N[C@]1(Cc1ccccc1N=[N+]=[N-])C(=O)O`, the composite z-score in experiment [1] was 1.04; in [6], 0.488; in experiment [7], 0.587; in the experiment with Torsin-1A (Homo sapiens) [8], 0.177; with Torsin-1A (Homo sapiens) [9] it was 0.585; in experiment [10] it was -0.379. Besides, the z-score is -2.25 (inactive) in [2], -1.09 (inactive) in experiment [3], 0.526 (inactive) in experiment [4] and -0.638 (inactive) in experiment [5].

With `CN(C)c1ccc(C(O)C2C=CC3C(=O)N(Cc4ccccc4)C(=O)C3N2n2cnnc2)cc1` (stereo not given), the composite z-score in [1] is -0.347; in experiment [6], 0.143; in experiment [7], -0.149; in the experiment with Torsin-1A (Homo sapiens) [8], 0.131; with Torsin-1A (Homo sapiens) [9], -0.243; in [10] it was -0.11. In addition, the z-score is 0.166 (inactive) in [2], -1.85 (inactive) in experiment [3], -1.09 (inactive) in [4] and -0.607 (inactive) in experiment [5].

For `COc1cc(OC)c(C(O)C2C=CC3C(=O)N(c4ccccc4)C(=O)C3N2Nc2ccc(C(C)C)cc2)cc1Br` (stereo not given), the composite z-score in experiment [1] came out at 0.386; in experiment [6], 1.71; in [7], 0.136; in the experiment with Torsin-1A (Homo sapiens) [8], 0.255; in the experiment with Torsin-1A (Homo sapiens) [9] it was 0.345; in experiment [10], 0.415. In addition, the z-score in [2] was -0.942 (inactive); in experiment [3], -1.49 (inactive); in experiment [4], 1.78 (inactive); in experiment [5], -0.567 (inactive).

For `CC(C)c1nc2cc(Br)ccc2c(=O)o1`, the composite z-score in experiment [1] was 0.432; in [6], 0.632; in experiment [7], -0.0736; with Torsin-1A (Homo sapiens) [8] it was 0.0358; in the experiment with Torsin-1A (Homo sapiens) [9], 0.244; in experiment [10], 0.116. In addition, the z-score is -0.232 (inactive) in experiment [2], -0.523 (inactive) in [3], -0.348 (inactive) in [4] and -0.524 (inactive) in experiment [5].

`CC(C)N1C(=O)c2ccccc2[C@@H](C(=O)NCC(F)(F)F)[C@@H]1c1ccc(CO)cc1`: the composite z-score in experiment [1] is -0.167; in [6] it was -0.268; in experiment [7], -0.152; in the experiment with Torsin-1A (Homo sapiens) [8], -0.0705; with Torsin-1A (Homo sapiens) [9], -1.02; in [10], 0.119. The z-score is 0.837 (inactive) in experiment [2], 1.03 (inactive) in [3], 0.145 (inactive) in experiment [4] and 0.557 (inactive) in [5].

As to `COC(=O)C(CC#Cc1ccc2c(c1)[C@]1(C(=O)N2)[C@H](c2ccc(OCCO)cc2)N2[C@H](c3ccccc3)[C@H](c3ccccc3)OC(=O)[C@H]2[C@@H]1C(=O)N1CCCCCCC1)C(=O)OC`, the composite z-score in experiment [1] came out at 1.33; in experiment [6], 2.97; in [7], 1.88; in the experiment with Torsin-1A (Homo sapiens) [8], 2.01; with Torsin-1A (Homo sapiens) [9], 1.9; in experiment [10], 0.582. In addition, the z-score in [2] was -1.99 (inactive); in experiment [3], -1.14 (inactive); in experiment [4] it was 0.622 (inactive); in experiment [5], -0.159 (inactive).

On to `CC(C)C(=C=CC[C@H](O)c1ccccc1OCCO)C[C@H](O)c1cc(Cl)cc(Cl)c1O`, for which the composite z-score stood at 0.192 in experiment [1]; 0.855 in [6]; 0.0966 in experiment [7]; 0.786 with Torsin-1A (Homo sapiens) [8]; 1.06 in the experiment with Torsin-1A (Homo sapiens) [9]; 1.85 in [10]. Moreover, the z-score in experiment [2] is -0.825 (inactive); in experiment [3], -0.328 (inactive); in [4], 14.6 (active); in [5] it was 1.59 (inactive).
